The source of these data is the supplement of paper PMC7858590.

The subject of the first assay is human monocyte-derived macrophages (polarized). In words: cell shape (eccentricity) Z-score vs DMSO control; higher = more elongated, M2-like morphology. As to conditions: 5 µM; 24 h; macrophage state: M1-polarized (IFNg + TNFa), cytokines present during treatment. How it is done: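 Primary-screen hits were rescreened on polarized hMDMs with the differentiating cytokines (IL-4 + IL-13 or IFNg + TNFa) kept in the medium during treatment with compound at 5 uM for 24 h. The eccentricity Z-score vs DMSO wells is averaged over experiments.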
`O=C(Cc1ccc(-c2ccc(OCCN3CCOCC3)cc2)cn1)NCc1ccccc1`: the “cell shape (Z-score)” value worked out at 9.67.

For the compound `CC[C@H](Nc1ncnc2[nH]cnc12)c1nc2cccc(F)c2c(=O)n1-c1ccccc1`, the “cell shape (Z-score)” value was -16.8.

Turning to `Cn1cnc(-c2cc3nccc(Oc4ccc(NC(=S)NC(=O)Cc5ccccc5)cc4F)c3s2)c1`, the “cell shape (Z-score)” value amounted to 3.19.

`Cc1cc(O)cc(=O)o1`: the “cell shape (Z-score)” value amounted to 7.71.

In the case of `CC(C)(C)c1nc(-c2cccc(NS(=O)(=O)c3c(F)cccc3F)c2F)c(-c2ccnc(N)n2)s1`, the “cell shape (Z-score)” value was -2.77.

As for `Cc1nc(Nc2ncc(C(=O)Nc3c(C)cccc3Cl)s2)cc(N2CCN(CCO)CC2)n1`, the “cell shape (Z-score)” value was 19.8.

Take `C[C@@H](N)[C@H]1CC[C@H](C(=O)Nc2ccncc2)CC1`: the “cell shape (Z-score)” value was found to be 5.7.

Consider `COc1cccc2c1C(=O)c1c(O)c3c(c(O)c1C2=O)C[C@@](O)(C(=O)CO)C[C@@H]3O[C@H]1C[C@H](N)[C@H](O)[C@H](C)O1`, for which the “cell shape (Z-score)” value was determined as 22.

Turning to `O=C(c1ccc(/C=C/c2n[nH]c3ccccc23)cc1)N1CCNCC1`, the “cell shape (Z-score)” value is 28.4.

Consider `Oc1cccc(O)c1`, for which the “cell shape (Z-score)” value is -3.74.

Regarding `Oc1cccc(-c2nc(N3CCOCC3)c3oc4ncccc4c3n2)c1`, the “cell shape (Z-score)” value is -3.07.

On to `NC(=O)Nc1cc(-c2cccc(F)c2)sc1C(=O)N[C@H]1CCCNC1`, for which the “cell shape (Z-score)” value was determined as 7.81.

As to `COc1ccc(OC)c(-c2nnc3n2N=C(c2ccc(OC)c(OC)c2)CS3)c1`, the “cell shape (Z-score)” value worked out at 13.8.

For the compound `CC(C)(C)n1nc(-c2cccc3ccccc23)c2c(N)ncnc21`, the “cell shape (Z-score)” value amounted to 6.74.

On to `Cc1ccc(S(=O)(=O)OCC(=O)Nc2ccc(C(=O)O)c(O)c2)cc1`, for which the “cell shape (Z-score)” value was -2.63.

On to `CN(C)CCC=C1c2ccccc2COc2ccccc21`, for which the “cell shape (Z-score)” value is -7.17.

In the case of `CCCCCc1c2c(cc(O)c1C(=O)O)OC(=O)c1c(cc(OC)cc1C(=O)CCCC)O2`, the “cell shape (Z-score)” value was determined as 2.35.

On to `O=C(Nc1ccncc1)c1cc([N+](=O)[O-])ccc1Cl`, for which the “cell shape (Z-score)” value is 5.38.

On to `CC(NCCC(c1ccccc1)c1ccccc1)c1ccccc1` (stereo unspecified), for which the “cell shape (Z-score)” value was -8.8.

With `N[C@@H](CC(=O)N1CCn2c(nnc2C(F)(F)F)C1)Cc1cc(F)c(F)cc1F`, the “cell shape (Z-score)” value was determined as 2.26.

With `CCn1c(=O)c2c(nc(/C=C/c3ccc(OC)c(OC)c3)n2C)n(CC)c1=O`, the “cell shape (Z-score)” value was determined as 3.19.

Regarding `COc1nccnc1NS(=O)(=O)c1ccc(NC(=O)/C=C/c2ccc([N+](=O)[O-])s2)cc1`, the “cell shape (Z-score)” value was -4.64.

As to `COc1cc(-c2ccc(=O)[nH]n2)ccc1OC(F)F`, the “cell shape (Z-score)” value is -4.29.

For the compound `COc1cc2ncn(-c3cc(OCc4ccccc4C(F)(F)F)c(C(N)=O)s3)c2cc1OC`, the “cell shape (Z-score)” value was 13.5.

The same assay, now with this note: 5 µM; 24 h; macrophage state: M2-polarized (IL-4 + IL-13), cytokines present during treatment.
In the case of `Nc1ccccc1NC(=O)c1ccc(CNC(=O)OCc2cccnc2)cc1`, the “cell shape (Z-score)” value was -0.828.

On to `COc1ccc(/C=C/C(=O)c2ccc(O)cc2O)cc1`, for which the “cell shape (Z-score)” value was -3.18.

`Cc1nc(Nc2n[nH]c3c2CN(C(=O)N[C@H](CN(C)C)c2ccccc2)C3(C)C)c2sccc2n1`: the “cell shape (Z-score)” value was -7.51.

For `COC(=O)Nc1nc2cc(Sc3ccccc3)ccc2[nH]1` [Fenbendazole], the “cell shape (Z-score)” value is -14.3.

`CC(=O)Cc1cc(=O)c2c(C)cc(O)c(C3OC(CO)C(O)C(O)C3O)c2o1` (stereo unspecified): the “cell shape (Z-score)” value is -1.16.

As to `CCCCc1ccc2[nH]c(NC(=O)OC)nc2c1`, the “cell shape (Z-score)” value was determined as 0.889.

For the compound `CC(=O)O[C@@H]1C[C@H]2C(C)(C)C(=O)CC[C@]2(C)[C@H]2CC[C@@]3(C)[C@H](c4ccoc4)OC(=O)[C@H]4O[C@]43[C@@]21C`, the “cell shape (Z-score)” value is -5.73.

Consider `O=C(Nc1ccc([N+](=O)[O-])cc1O)Nc1ccccc1Br`, for which the “cell shape (Z-score)” value is -12.2.

For the compound `CN(C)CCC=C1c2ccccc2COc2ccccc21`, the “cell shape (Z-score)” value was -5.83.

On to `O=c1nc2ccccc2c2n1CC(CN1CCN(c3ccccc3)CC1)N2` (stereo unspecified), for which the “cell shape (Z-score)” value was -1.27.

Regarding `C=C1C(=O)O[C@H]2[C@H]1CC/C(C)=C/CC[C@@]1(C)O[C@@H]21` [Parthenolide], the “cell shape (Z-score)” value was -1.29.

On to `COc1cc2c(cc1-c1coc3c4c(ccc3c1=O)OC(C)(C)C=C4)OCO2`, for which the “cell shape (Z-score)” value was -5.25.
